Integrin act MD: integrin-mediated muscular dystrophy alleviation activation | alpha7betagal myoblasts, beta-gal FDG fluorescence, 48 h | 0.064% of 350,000 active | Potency, µM (titrated, usually from 38.3 µM), without a hit: top-dose activation, hits mostly activators;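 further: potency means the concentration at half of the fitted maximal effect; 100% = response of the positive control SU9516; nearly all actives have a fitted effect of over 60% in size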
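Alpha7betagal+/- myoblasts (passage 13) were plated 16-24 hr, then exposed to compounds (1:260 dilution of DMSO stock) for 48 hours at 37C. After MPER lysis, β-galactosidase reporter activity was read as FDG fluorescence (ex 480/em 540) after 30 minutes.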
USP2a inh: USP2a (human) protease inhibition; O75604; USP2 core, Ub-CHOP2 coupled fluorogenic reporter, 485/531; Potency, µM (titrated, usually from 38.3 µM), for the others: top-dose activity change, negative = inhibition, usual class: inhibitors; 0.01% of 330,000 active; AID 463254;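 further: potency means the concentration at half of the fitted maximal effect; plate controls were DMSO wells for no effect and full inhibition by NEM control for full effect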
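USP2 core (10nM final) preincubated 30min RT with compound in 20mM Tris-HCl pH 8.0, 2mM CaCl2, 2mM beta-mercaptoethanol, 0.05% CHAPS; 25nM Ub-CHOP2 plus 25nM reporter substrate added, fluorescence (Ex485/Em531) read after 60min.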
ClpP mod: qHTS Assay for Activators of ClpP. ATP-dependent Clp protease proteolytic subunit (Bacillus subtilis (strain 168)), P80244. purified B. subtilis ClpP, FRET peptide cleavage, 20 min. Potency, µM (series often up to 57.5 µM), inactives show at the top dose activity change, negative = active. 1.9% of 340,000 active. AID 651965, 2013; active means well fitted falling curve with a large enough effect; inconclusive means small, poorly fitted or top-dose-only effect; inactive means no such curve, though single readings can be large or run the other way; further: potency means the concentration at half of the fitted maximal effect; the source files actives as falling curves though it sought activators and does not explain the sign; nearly all actives have a fitted effect of over 65% in size
Target sequence (P80244 whole entry, looked up): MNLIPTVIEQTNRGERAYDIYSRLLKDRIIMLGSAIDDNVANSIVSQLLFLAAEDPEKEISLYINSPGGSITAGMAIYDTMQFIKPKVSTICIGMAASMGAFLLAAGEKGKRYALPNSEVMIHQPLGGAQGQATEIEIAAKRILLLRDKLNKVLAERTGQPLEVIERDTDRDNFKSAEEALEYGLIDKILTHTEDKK
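Buffer: 100 mM Tris/HCl pH8, 100 mM KCl, 0.05% low protease BSA, 2.5% glycerol, 0.01% Tween-20. ClpP 10 microg/mL final; 20 min RT; delta FRET normalized to ADEP and DMSO controls.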
IL-2 act: IL-2 activation. AID 652025. activation, % (series mostly up to about 46 µM). IL-2 activation reporter assay, cell-based qHTS; stimulated with anti-CD3/CD4/CD28 beads; in transgenic mouse T cells. 0.065% of 360,000 active; in the data active means activation above about 50%; inconclusive means mostly about 30% to 49%; further: 0% is about no effect
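Unstimulated transgenic mouse T cells; 60-min compound exposure; bead-based TCR/CD4/CD28 stimulation; 18 h culture, 37 degrees C; dual fluorescence (EGFP, DsRed) plate cytometry.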
PKM2 act: increases activity of human pyruvate kinase M2. P14618. purified PKM2, Kinase-Glo ATP luminescence, activation; response scale: 0% is enzyme alone, no compound. Potency, µM (doses to about 57.5 µM), inactives show top-dose activation, most hits filed as activators. 0.34% of 260,000 active. AID 1631; further: potency means the concentration at half of the fitted maximal effect; on the % scale 0 is the no-effect control and ±100 the full control effect; nearly all actives have a fitted effect of over 55% in size
Target sequence (P14618 whole entry, looked up): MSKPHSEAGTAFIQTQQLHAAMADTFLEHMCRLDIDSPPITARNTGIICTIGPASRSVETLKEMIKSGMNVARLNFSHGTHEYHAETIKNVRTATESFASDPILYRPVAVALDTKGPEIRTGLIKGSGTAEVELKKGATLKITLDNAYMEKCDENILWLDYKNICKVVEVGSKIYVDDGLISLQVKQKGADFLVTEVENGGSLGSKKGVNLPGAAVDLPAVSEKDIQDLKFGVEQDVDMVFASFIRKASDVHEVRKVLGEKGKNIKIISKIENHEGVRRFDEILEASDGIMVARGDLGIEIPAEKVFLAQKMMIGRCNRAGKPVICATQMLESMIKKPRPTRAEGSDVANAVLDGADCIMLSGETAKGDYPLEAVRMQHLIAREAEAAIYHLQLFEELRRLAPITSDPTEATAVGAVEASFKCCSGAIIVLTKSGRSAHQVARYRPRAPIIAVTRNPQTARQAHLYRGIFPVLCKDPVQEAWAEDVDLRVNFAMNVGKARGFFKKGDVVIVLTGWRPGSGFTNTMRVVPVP
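ATP formation by purified human PK-M2, quantified via coupled luciferase luminescence after 1 h at room temperature with 0.1 mM ADP and 0.5 mM PEP final.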
Pin1 inh: blocks the human prolyl isomerase Pin1. Q13526. Pin1 FP peptide displacement, HiFluor488, 10 min. Potency, µM (highest dose often 115 µM), for the others: at the highest dose activity, negative = inhibition, usual class: inhibitors. 0.009% of 390,000 active; active means well fitted inhibition curve with a large enough effect in the polarisation, with a control signal flat, not every such curve was filed as active; inconclusive means small, poorly fitted or top-dose-only effect, or effect the other way, or a change in a side signal; inactive means no such curve, though single readings can be large or run the other way; the % refers to the polarisation; further: potency means the concentration at half of the fitted maximal effect; on the % scale 0 is the no-effect control and ±100 the full control effect
* marks the source's active call; other numbers are inactive results; ? = inconclusive; / = no result shown; [ ] = dose if it differs, or a comment. The list is not random: actives were taken first. Their share in the collection is about 1.9%. Unless noted, the call rests on the fitted dose curve; in most records, active means well fitted curve in the direction sought with a large enough effect; inconclusive means small, poorly fitted or top-dose-only effect, or another doubt; inactive means no such curve, though single readings can be large; an effect the other way counts as inactive or inconclusive.

SMILES | Integrin act MD | USP2a inh | ClpP mod | IL-2 act | PKM2 act | Pin1 inh
CCc1ccc2[nH]c(=O)c(CN(CCO)C(=O)NCc3ccccc3)cc2c1 | -21% | -6% | -16% | -1 | -3% | 1%
Cc1ccc(C)c(-n2ccnc2SCC(=O)O)c1 | -4% | 6% | 1% | 1 | -3% | 4%
Cc1nc2c(-c3ccccc3)c[nH]n2c(=O)c1Cc1ccccc1 | 3% | -9% | / | -1 | -14% | -3%
COc1cc(/C=C2/SC(=S)N(CC(=O)Nc3cccnc3)C2=O)cc(OC)c1OC | 23% | 16% | 3% | 123* | -1% | 25%
Cc1ccc(NC(=O)Cn2c(-c3ccc4c(c3)OCO4)cn(-c3ccccc3)c2=O)cc1C | / | / | 28µM* | / | / | 13%
Cc1ccc(Cn2cc(S(=O)(=O)c3ccc(C)cc3)c(=O)c3cc(F)c(N4CCCC4)cc32)cc1 | / | / | ? | / | / | 6%
CCOc1nc(N=C(N)N)nc2c(C)cccc12 | 9% | 1% | 16µM* | -1 | -4% | 25%
CN(C)C(=O)Cn1c(SCC(=O)Nc2ccc3c(c2)OCO3)nc2ccccc21 | -1% | 0% | 16µM* | 1 | -6% | -5%
COc1cccc(CNC(=O)CCC2CCCN(C(=O)c3cc(C)on3)C2)c1 (stereo unspecified) | 8% | -2% | -1% | 1 | 6% | 1%
CN(C)c1nc(-c2ccccc2)c2cnn(Cc3ccccc3)c2n1 | -13% | 2% | 28µM* | -1 | -8% | 0%
O=C(NCCN1CCOCC1)C1(C(F)(F)F)C/C(=C/CCO)CCCO1 (stereo unspecified) | / | / | / | / | / | -1%
COc1ccc(NC(=O)c2cc3cc(OC)ccc3oc2=O)cc1 | -1% | / | 0% | 6 | / | -1%
CC(=O)Oc1ccc(S(=O)(=O)c2ccc(OC(C)=O)cc2)cc1 | 29% | -3% | ? | 4 | 14µM* | 5%
O=C1CCCc2c1cc(C(=O)O)c(=O)n2-c1ccccc1 | 8% | -1% | / | 1 | -3% | -4%
COc1ccc(C2=Nn3c(nnc3-c3ccccc3OC)SC2)cc1 | / | / | / | / | / | 5%
COc1ccc(N=C2S/C(=C\c3ccc(N4CCOCC4)o3)C(=O)N2CCc2c[nH]c3ccccc23)cc1 | / | 2% | / | / | 3.2µM* | /
CC(=O)N1N=C(c2ccc(Cl)cc2)CC1c1ccco1 (stereo unspecified) | 6% | 2% | / | 0 | 25µM* | -2%
COC(=O)c1c(C)oc(C)c1S(=O)(=O)N1CCCCC1 | -9% | 0% | 18µM* | 0 | 0% | 0%
CCOC(=O)N1CCC(NC(=O)CC(NS(=O)(=O)c2ccc(Cl)cc2)c2ccco2)CC1 (stereo unspecified) | 16% | 5% | 32µM* | 3 | -1% | -8%
c1ccc(-n2nc3c(ccc4cnnc43)[nH]2)cc1 | -14% | 0% | 11µM* | 1 | 3% | 0%
CCOC(=O)c1cc(-c2ccc(Cl)cc2)nc2c1c(C)nn2CCC#N | -14% | 4% | 35µM* | 0 | 1% | 8%
Cc1sc2ncnc(N3CCC(C(=O)NNC(=O)c4ccc(Cl)cc4)CC3)c2c1C | -20% | 1% | 13µM* | 0 | / | 20%
CN1CCCC1CCNc1ncnc2ccc(-c3ccc4c(c3)OCO4)cc12 (stereo unspecified) | / | / | / | / | / | -6%
O=C(OCC(=O)N1CCOCC1)c1ccc2ccccc2c1O | -21% | 0% | 28µM* | -2 | / | 0%
O=S(=O)(Nc1cccc2ccccc12)N1CCCC1 | -12% | 1% | 28µM* | -3 | -5% | 10%
SMILES | Integrin act MD | USP2a inh | ClpP mod | IL-2 act | PKM2 act | Pin1 inh
COc1ccc2[nH]c(=O)c(CN(C(=O)C3CCCO3)c3ccc(C)cc3)cc2c1 (stereo unspecified) | -12% | 2% | 28µM* | 0 | 0% | 2%
Cc1cc(=O)[nH]c(SCC(=O)N2CCCC(C)C2)n1 (stereo unspecified) | 9% | 1% | / | 0 | / | -1%
O=C(COC(=O)CNC(=O)C1CCCCC1)Nc1ccccc1 | 2% | 1% | / | 0 | / | 1%
COCCNC(=O)C(=O)N/N=C(\C)CC(=O)Nc1ccc(Cl)cc1Cl | -3% | 0% | 28µM* | 0 | -2% | -7%
Nc1c(S(=O)(=O)c2cccs2)c2nc3ccccc3nc2n1/N=C/c1cccc(O)c1 | -46% | -7% | 2.8µM* | -2 | 1% | 17%
O=C(Nc1c(C(=O)O)[nH]c2ccccc12)NC1CCCCC1 | -13% | -1% | 7.9µM* | -3 | -3% | -3%
COc1ccc(NC(=O)CSc2nnc3c(n2)[nH]c2ccc(S(=O)(=O)N(C)C)cc23)c(OC)c1 | / | / | 0% | / | / | -3%
CC1=CC(C)C2C(=O)N(c3ccccc3)NC(=O)C2C1 (stereo unspecified) | -7% | -1% | 16µM* | -2 | -8% | 0%
CCOC(=O)c1sc2c(c1C)C(c1cccs1)C1=C(CCCC1=O)N2 (stereo unspecified) | -6% | -2% | 4.5µM* | -1 | 2% | 2%
Cc1cc2nnc(SCC(=O)Nc3ccc(Cl)cc3)n2c(N)n1 | 4% | -1% | / | 1 | ? | -8%
CC(C)(C)OC(=O)Cc1nnc(C(C(=O)OCc2ccccc2)c2ccccc2)o1 (stereo unspecified) | / | / | / | / | / | 3%
COc1ccc(NC(=O)CCNC(=O)C2CCN(S(=O)(=O)c3ccc(F)cc3)CC2)cc1OC | 17% | 1% | -1% | -3 | 4.5µM* | 4%
CC(C)(C)Sc1ccc2nc3c(n2c1)CCCC3 | -40% | 0% | 16µM* | 1 | 2% | -4%
O=C(NNc1cc(Cl)cc(Cl)c1)c1sccc1Cl | / | / | 1% | / | / | -5%
COc1cc(NC(=O)C(OC(=O)CNC(=O)c2ccccc2)c2ccccc2)c(OC)cc1Cl (stereo unspecified) | / | / | / | / | / | 0%
CCOC(=O)c1sc(Nc2nc3c(F)cccc3s2)cc1C | -3% | 0% | 8.9µM* | 0 | 13% | 3%
COc1ccc(Cn2nnnc2CN(Cc2cc3cccc(C)c3[nH]c2=O)C2CCCC2)cc1 | -10% | -3% | -12% | -2 | 1% | 17%
CC(C)CC(=O)Nc1ccc(-c2nc3ccccc3c(=O)o2)cc1 | 0% | 2% | 11µM* | 3 | -23% | 1%
Cc1ccccc1NC1=NC(=S)N(c2ccccc2)C12CCCCC2 | 0% | 1% | 28µM* | 1 | 6% | -4%
Cc1cc(C)n2cc(CSc3nnnn3-c3ccc(Cl)cc3)nc2n1 | 3% | 1% | ? | -4 | 16µM* | -2%
CCNc1oc(-c2ccc(COc3ccc(Cl)cc3)o2)nc1C#N | / | / | -179% | / | / | 0%

Screens deposited in PubChem BioAssay by National Center for Advancing Translational Sciences (NCATS).
